Records with an inconclusive call do not appear. Where a call stands in place of a potency, no number is given. Active and inactive are the calls of the source. Calls come from the whole dose curve; as a rule, active = well fitted cell-killing curve with a large enough effect; inconclusive = small, poorly fitted or top-dose-only effect, or effect the other way; inactive = flat fitted curve, though single readings scatter.
The molecules below were run on PA-1 (assay: Primary qHTS to identify gynecologic anti-cancer compounds using libraries of approved drugs and bioactive compounds (AID 1345084; note: nearly all actives have a fitted effect of over 55% in size)). Conditions: Gynecologic cancer cell panel viability, ATPlite luminescence, 48 h; series mostly up to 57.5 µM.
Method in brief: (§1)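 Five-concentration response, 48 h; readout is ATP-driven luciferase luminescence.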
Potency is the fitted concentration of half-maximal effect.

SMILES	Potency
CCN(CC)CCN	inactive
CCNC(=O)NCCCOc1cccc(CN2CCCCC2)c1	inactive
CN1CCC(N(Cc2cccs2)c2ccccc2)CC1	inactive
C=CCOc1cc(Cl)ccc1C(=O)NCCN(CC)CC	inactive
C=CC[N+]1([C@H]2C[C@H]3[C@@H]4CC[C@H]5C[C@H](OC(C)=O)[C@@H](N6CCCCC6)C[C@]5(C)[C@H]4CC[C@]3(C)[C@H]2OC(=O)CC)CCCCC1	inactive
Nc1ncnc2n[nH]c(Nc3ccc(F)cc3)c12	25.1 µM (active)
O=C(c1ccco1)N1CCNCC1	inactive
CC(C(O)c1ccccc1)N(C)CCOC(c1ccccc1)c1ccccc1 (centres undefined)	inactive
C/C(=N\O)[C@@H](C)NCC(C)(C)CN[C@H](C)/C(C)=N/O	inactive
C[C@@H](C1=C(CCN(C)C)Cc2ccccc21)c1ccccn1	inactive
CCN1C(=O)c2ccccc2C1Nc1ccc(OCCN2CCCCC2)cc1 (centres undefined)	inactive
CN(C)CCOC1=Cc2ccccc2Sc2ccc(Cl)cc21	inactive
Cn1cc(S(C)=O)c(=O)c2ccc(F)cc21 (centres undefined)	inactive
Nc1ccc(C(=O)N2CC3CC(CN(Cc4ccccc4)C3)C2)cc1	inactive
O=C(O)c1ccccc1Nc1cc(Cl)ccc1C(=O)O	inactive
Cc1nc2n(c(=O)c1CCN1CCC(C(=O)c3ccc(F)cc3)CC1)CCS2	inactive
CCC(CN)=C(c1ccccc1)c1ccccc1	inactive
CCC(=O)Oc1ccc2c(c1)CC[C@@H]1[C@@H]2CC[C@@]2(C)[C@H]1C[C@@H](OC(=O)CC)[C@@H]2OC(=O)CC	inactive
CN1[C@@H]2CC[C@H]1CC(NC(=O)n1c(=O)[nH]c3ccccc31)C2 (some centres undefined)	inactive
CCCCCCOC(=O)NC(=N)c1ccc(NCc2nc3cc(C(=O)N(CCC(=O)OCC)c4ccccn4)ccc3n2C)cc1	inactive
OC(CCCN1CCCCC1)(c1ccccc1)c1ccccc1	inactive
N#C/C(=C1/SC[C@@H](c2ccc(Cl)cc2Cl)S1)n1ccnc1	inactive
C[C@H]1C[C@H]2[C@@H]3CCC4=CC(=O)C=C[C@]4(C)[C@H]3C(=O)C[C@]2(C)[C@@]1(O)C(=O)CO	inactive
CC(C)(c1ccc(O)cc1)c1ccc(O)cc1	inactive
O=C(OCCN1CCOCC1)c1cccnc1Nc1cccc(C(F)(F)F)c1	inactive

What follows are molecules tested on SKOV3 in the same assay as above. Conditions: Gynecologic cancer cell panel viability, ATPlite luminescence, 48 h; series mostly up to 57.5 µM.
Method in brief: as §1

SMILES	Potency
CCN(CC)CCN	inactive
CCNC(=O)NCCCOc1cccc(CN2CCCCC2)c1	inactive
CN1CCC(N(Cc2cccs2)c2ccccc2)CC1	inactive
C=CCOc1cc(Cl)ccc1C(=O)NCCN(CC)CC	inactive
C=CC[N+]1([C@H]2C[C@H]3[C@@H]4CC[C@H]5C[C@H](OC(C)=O)[C@@H](N6CCCCC6)C[C@]5(C)[C@H]4CC[C@]3(C)[C@H]2OC(=O)CC)CCCCC1	inactive
O=C(c1ccco1)N1CCNCC1	inactive
CC(C(O)c1ccccc1)N(C)CCOC(c1ccccc1)c1ccccc1 (centres undefined)	20 µM (active)
C/C(=N\O)[C@@H](C)NCC(C)(C)CN[C@H](C)/C(C)=N/O	inactive
C[C@@H](C1=C(CCN(C)C)Cc2ccccc21)c1ccccn1	inactive
CCN1C(=O)c2ccccc2C1Nc1ccc(OCCN2CCCCC2)cc1 (centres undefined)	inactive
CN(C)CCOC1=Cc2ccccc2Sc2ccc(Cl)cc21	inactive
Cn1cc(S(C)=O)c(=O)c2ccc(F)cc21 (centres undefined)	inactive
Nc1ccc(C(=O)N2CC3CC(CN(Cc4ccccc4)C3)C2)cc1	inactive
O=C(O)c1ccccc1Nc1cc(Cl)ccc1C(=O)O	inactive
Cc1nc2n(c(=O)c1CCN1CCC(C(=O)c3ccc(F)cc3)CC1)CCS2	inactive
CCC(CN)=C(c1ccccc1)c1ccccc1	inactive
CCC(=O)Oc1ccc2c(c1)CC[C@@H]1[C@@H]2CC[C@@]2(C)[C@H]1C[C@@H](OC(=O)CC)[C@@H]2OC(=O)CC	inactive
CN1[C@@H]2CC[C@H]1CC(NC(=O)n1c(=O)[nH]c3ccccc31)C2 (some centres undefined)	inactive
CCCCCCOC(=O)NC(=N)c1ccc(NCc2nc3cc(C(=O)N(CCC(=O)OCC)c4ccccn4)ccc3n2C)cc1	inactive
OC(CCCN1CCCCC1)(c1ccccc1)c1ccccc1	inactive
N#C/C(=C1/SC[C@@H](c2ccc(Cl)cc2Cl)S1)n1ccnc1	inactive
C[C@H]1C[C@H]2[C@@H]3CCC4=CC(=O)C=C[C@]4(C)[C@H]3C(=O)C[C@]2(C)[C@@]1(O)C(=O)CO	inactive
CC(C)(c1ccc(O)cc1)c1ccc(O)cc1	inactive
O=C(OCCN1CCOCC1)c1cccnc1Nc1cccc(C(F)(F)F)c1	inactive

Each molecule was assayed on Tov-21-G in the same assay as above. Conditions: Gynecologic cancer cell panel viability, ATPlite luminescence, 48 h; series mostly up to 57.5 µM.
Method in brief: as §1

SMILES	Potency
CCN(CC)CCN	inactive
CCNC(=O)NCCCOc1cccc(CN2CCCCC2)c1	inactive
CCCCCOc1ccccc1/C(=C\SC)n1ccnc1	inactive
CCOC(=O)c1ccc(O)c(O)c1	inactive
CN1CCC(N(Cc2cccs2)c2ccccc2)CC1	inactive
C=CCOc1cc(Cl)ccc1C(=O)NCCN(CC)CC	inactive
C=CC[N+]1([C@H]2C[C@H]3[C@@H]4CC[C@H]5C[C@H](OC(C)=O)[C@@H](N6CCCCC6)C[C@]5(C)[C@H]4CC[C@]3(C)[C@H]2OC(=O)CC)CCCCC1	inactive
Nc1c2ccccc2nc2ccccc12	14.1 µM (active)
CC[C@@]1(O)C(=O)OCc2c1cc1n(c2=O)Cc2c-1nc1ccccc1c2/C=N/OC(C)(C)C	1.41 µM (active)
O=C(c1ccco1)N1CCNCC1	inactive
CC(C(O)c1ccccc1)N(C)CCOC(c1ccccc1)c1ccccc1 (centres undefined)	inactive
CC(C)C(C)(C)C(C)(C)C(C)(C)S	inactive
C/C(=N\O)[C@@H](C)NCC(C)(C)CN[C@H](C)/C(C)=N/O	inactive
C[C@@H](C1=C(CCN(C)C)Cc2ccccc21)c1ccccn1	inactive
CCN1C(=O)c2ccccc2C1Nc1ccc(OCCN2CCCCC2)cc1 (centres undefined)	inactive
CN(C)CCOC1=Cc2ccccc2Sc2ccc(Cl)cc21	inactive
Cn1cc(S(C)=O)c(=O)c2ccc(F)cc21 (centres undefined)	inactive
Nc1ccc(C(=O)N2CC3CC(CN(Cc4ccccc4)C3)C2)cc1	inactive

SMILES	Potency
O=C(O)c1ccccc1Nc1cc(Cl)ccc1C(=O)O	inactive
Cc1nc2n(c(=O)c1CCN1CCC(C(=O)c3ccc(F)cc3)CC1)CCS2	inactive
CCC(CN)=C(c1ccccc1)c1ccccc1	inactive
CN1N=C(C(N)=O)CCC1=O	inactive
CCC(=O)Oc1ccc2c(c1)CC[C@@H]1[C@@H]2CC[C@@]2(C)[C@H]1C[C@@H](OC(=O)CC)[C@@H]2OC(=O)CC	inactive
CN1[C@@H]2CC[C@H]1CC(NC(=O)n1c(=O)[nH]c3ccccc31)C2 (some centres undefined)	inactive
CCCC(=O)c1cc(O)c(O)cc1O	inactive
CCCCCCCCCCCCCCCC[n+]1ccccc1	31.6 µM (active)
CO[C@@H]1[C@@H](OC)[C@H](C)[C@@](O)(CC(=O)O)O[C@H]1[C@H](C)[C@H]1O[C@@]2(CC[C@@](C)([C@H]3CC[C@@](C)([C@@H]4O[C@@H]([C@H]5O[C@](C)(O)[C@H](C)C[C@@H]5C)C[C@@H]4OC4C[C@H](OC)[C@@H](OC)[C@H](C)O4)O3)O2)C[C@H](O)[C@H]1C (some centres undefined)	11.2 µM (active)
CCCCCCOC(=O)NC(=N)c1ccc(NCc2nc3cc(C(=O)N(CCC(=O)OCC)c4ccccn4)ccc3n2C)cc1	inactive
OC(CCCN1CCCCC1)(c1ccccc1)c1ccccc1	inactive
N#C/C(=C1/SC[C@@H](c2ccc(Cl)cc2Cl)S1)n1ccnc1	inactive
CC(NCCC(c1ccccc1)c1ccccc1)c1ccccc1 (centres undefined)	inactive
C[C@H]1C[C@H]2[C@@H]3CCC4=CC(=O)C=C[C@]4(C)[C@H]3C(=O)C[C@]2(C)[C@@]1(O)C(=O)CO	inactive
CC[N+]1(CC)CCC(=C(c2ccccc2)c2ccccc2)C1C (centres undefined)	inactive
CC(C)(c1ccc(O)cc1)c1ccc(O)cc1	inactive
O=C(OCCN1CCOCC1)c1cccnc1Nc1cccc(C(F)(F)F)c1	inactive
